This is an account of results in the supplement of paper PMC7726561.

B1: unnamed (peptide)
chain: SPNLRLLDL
B2: unnamed (peptide)
chain: LPSPSPRISL
B3: unnamed (peptide)
chain: GSISRIYL
B4: unnamed (peptide)
chain: NVRPPNTAL
B5: unnamed (peptide)
chain: APYSRPKQL
B6: unnamed (peptide)
chain: APRGTGIVSA
B7: unnamed (peptide)
chain: IPRGADNLVAI
B8: unnamed (peptide)
chain: VPRPPSLLATL
B9: unnamed (peptide)
chain: FPQHTIASL
B10: unnamed (peptide)
chain: GPRNVLLFL
B11: unnamed (peptide)
chain: TPQQGAQTSL
B12: unnamed (peptide)
chain: TPQGFRSTL
B13: unnamed (peptide)
chain: YLRDTLLAL
B14: unnamed (peptide)
chain: VPEVTKPSL
B15: unnamed (peptide)
chain: SPRPALPALL
B16: unnamed (peptide)
chain: APILRARLLPL
B17: unnamed (peptide)
chain: YPKRPLLGL
B18: unnamed (peptide)
chain: YIDEGRLVL
B19: unnamed (peptide)
chain: GPRSSLRVL
B20: unnamed (peptide)
chain: FPRSVVEFL
B21: unnamed (peptide)
chain: LPAPKGPAL
B22: unnamed (peptide)
chain: LPTSPGPAL
B23: unnamed (peptide)
chain: KPNHTLVLL
B24: unnamed (peptide)
chain: RPADSMLNVL
B25: unnamed (peptide)
chain: RPAPLVQQL
B26: unnamed (peptide)
chain: APREHPFVL
B27: unnamed (peptide)
chain: LPRTIFPTSTI
B28: unnamed (peptide)
chain: LPHSATVTL
B29: unnamed (peptide)
chain: DPMKARVVL
B30: unnamed (peptide)
chain: IPKLPAVSF
B31: unnamed (peptide)
chain: QPRSPGPDYSL
B32: unnamed (peptide)
chain: RPKALTQVL
B33: unnamed (peptide)
chain: SPLVSRLTLY
B34: unnamed (peptide)
chain: SPLVSRLTL
B35: unnamed (peptide)
chain: RPQLKGVVL
B36: unnamed (peptide)
chain: SPLPSPSAM
B37: unnamed (peptide)
chain: HPISNNNSL
B38: unnamed (peptide)
chain: NPMVTGTSV
B39: unnamed (peptide)
chain: LPHEVDKSEL
B40: unnamed (peptide)
chain: SPVLRNFTF
B41: unnamed (peptide)
chain: IPRPEVQAL
B42: unnamed (peptide)
chain: VPQVKASAL
B43: unnamed (peptide)
chain: LPGLRDLVL
B44: unnamed (peptide)
chain: MPKVKTIEL
B45: unnamed (peptide)
chain: APRSVAVSSI
B46: unnamed (peptide)
chain: SPHPGLLL
B47: unnamed (peptide)
chain: KPHIGLTEL
B48: unnamed (peptide)
chain: LPRTPSYSI
B49: unnamed (peptide)
chain: HPISSEELLSL
B50: unnamed (peptide)
chain: MPKLRVLEL
B51: unnamed (peptide)
chain: YPNERFELL
B52: unnamed (peptide)
chain: APSDLRTIQTF
B53: unnamed (peptide)
chain: RPFFPLTATL
B54: unnamed (peptide)
chain: FIRNRTLQL
B55: unnamed (peptide)
chain: MPARWLTHL
B56: unnamed (peptide)
chain: QPVAGRPSL
B57: unnamed (peptide)
chain: QPNLKLLAM
B58: unnamed (peptide)
chain: SPRGAGYLF
B59: unnamed (peptide)
chain: RPVLWVGV

Whole data set: some 1,400 sequences, median “thermal melting temperature (Tm) of peptide-HLA complex” near 60, cut for the lowest 2% near 45. The full list was thinned out, with the lowest values kept by preference.
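Note: lysates heated 10 min at 37–73 °C, complexes pulled down with pan-HLA I antibody, peptide signal by DIA-MS relative to 37 °C, Tm where half the complex is unfolded.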

In this assay the target is HLA-B*07:02. Description: thermal melting temperature (Tm) of peptide-HLA complex; higher = more thermostable pHLA complex. The settings on record: C1R-B*07:02.
Sequence B1 displayed a thermal melting temperature of 63.4 °C.

For the sequence B2, the thermal melting temperature was found to be 60.6 °C.

B3 registered a thermal melting temperature of 41.4 °C.

For the sequence B4, the thermal melting temperature is 56.8 °C.

As to B5, the thermal melting temperature was 61.5 °C.

On to B6, for which the thermal melting temperature worked out at 57.4 °C.

Sequence B7 returned a thermal melting temperature of 61.8 °C.

Sequence B8 returned a thermal melting temperature of 62.9 °C.

In turn, B9 yielded a thermal melting temperature of 58.7 °C.

B10 returned a thermal melting temperature of 55.1 °C.

The sequence B11 registered a thermal melting temperature of 40.5 °C.

Sequence B12 registered a thermal melting temperature of 60 °C.

B13: the thermal melting temperature worked out at 53.6 °C.

B14: the thermal melting temperature was found to be 57.6 °C.

On to B15, for which the thermal melting temperature was 60.2 °C.

The sequence B16 had a thermal melting temperature of 47.3 °C.

B17 gave a thermal melting temperature of 61.3 °C.

Consider B18, for which the thermal melting temperature was 51.6 °C.

The sequence B19 returned a thermal melting temperature of 58.9 °C.

Turning to B20, the thermal melting temperature worked out at 62 °C.

On to B21, for which the thermal melting temperature worked out at 57.9 °C.

Sequence B22 showed a thermal melting temperature of 40.6 °C.

B23: the thermal melting temperature was determined as 59.2 °C.

B24: the thermal melting temperature came out at 62 °C.

For the sequence B25, the thermal melting temperature is 58.3 °C.

On to B26, for which the thermal melting temperature turned out to be 61 °C.

B27 had a thermal melting temperature of 62.8 °C.

Sequence B28 came in with a thermal melting temperature of 60.7 °C.

B29 displayed a thermal melting temperature of 49.3 °C.

B30 came in with a thermal melting temperature of 63.1 °C.

Take B31: the thermal melting temperature is 57.7 °C.

The sequence B32 showed a thermal melting temperature of 61 °C.

Sequence B33 displayed a thermal melting temperature of 41.1 °C.

Consider B34, for which the thermal melting temperature turned out to be 61.4 °C.

B35 yielded a thermal melting temperature of 61.1 °C.

On to B36, for which the thermal melting temperature came to 63.8 °C.

Regarding B37, the thermal melting temperature amounted to 41.6 °C.

B38 registered a thermal melting temperature of 56.3 °C.

Sequence B39 had a thermal melting temperature of 44.8 °C.

Regarding B40, the thermal melting temperature was found to be 41.7 °C.

B41 gave a thermal melting temperature of 54.1 °C.

Turning to B42, the thermal melting temperature amounted to 59 °C.

In the case of B43, the thermal melting temperature came to 61.7 °C.

With B44, the thermal melting temperature came out at 56.4 °C.

Take B45: the thermal melting temperature was determined as 59.4 °C.

On to B46, for which the thermal melting temperature was determined as 61 °C.

Turning to B47, the thermal melting temperature amounted to 60.7 °C.

In turn, B48 had a thermal melting temperature of 62.1 °C.

Take B49: the thermal melting temperature came out at 58.6 °C.

Take B50: the thermal melting temperature was determined as 57.1 °C.

Sequence B51 came in with a thermal melting temperature of 63.1 °C.

In the case of B52, the thermal melting temperature was found to be 62.8 °C.

The sequence B53 displayed a thermal melting temperature of 49.6 °C.

B54: the thermal melting temperature is 61.5 °C.

In turn, B55 returned a thermal melting temperature of 55 °C.

For the sequence B56, the thermal melting temperature was determined as 55.8 °C.

B57 returned a thermal melting temperature of 62.9 °C.

With B58, the thermal melting temperature stood at 63 °C.

With B59, the thermal melting temperature was determined as 60.8 °C.
